# Rows were chosen to be rich in hits. Some 9.8% of all compounds tested hit in one or more screens of this group.
# HttQ103 aggreg = qHTS Multiplex Assay to Identify Dual Action Probes in a Cell Model of Huntington: Aggregate Formation (GFP). 220,000 tested, 1.1% active. PC12 HttQ103-GFP aggregates, Acumen cytometry, 40 h. Potency, µM (highest dose often 46.1 µM), for inactives: at the top dose activity change, negative = inhibition, most hits filed as inhibitors; further: potency means the concentration at half of the fitted maximal effect; on the % scale 0 is the no-effect control and ±100 the full control effect; nearly all actives have a fitted effect of over 60% in size
#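 Inducible Q103 Huntingtin exon 1–GFP PC12 line, 1500 cells/well in phenol red free DMEM with 5% equine and 5% calf serum. Tebufenozide 100 nM induced expression; compounds titrated; aggregates quantified by cytometry.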
# JMJD2E inh = qHTS Assay for Inhibitors of Human Jumonji Domain Containing 2E (JMJD2E). JMJD2E catalytic domain, FDH-coupled NADH fluorescence (FDH is formaldehyde dehydrogenase). Potency, µM (doses to about 57.1 µM), inactives show at the highest dose activity change, negative = inhibition, actives largely listed as inhibitors. 230,000 tested, 1.6% active; active means well fitted inhibition curve with a large enough effect, not every such curve was filed as active; inconclusive means small, poorly fitted or top-dose-only effect, or another doubt; inactive means no such curve, though single readings can be large or run the other way;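 further: potency means the concentration at half of the fitted maximal effect; 0% = wells with enzyme and -100% = buffer wells without enzyme; nearly all actives have a fitted effect of over 50% in size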
# HTT ATP protect = qHTS Multiplex Assay to Identify Dual Action Probes in a Cell Model of Huntington: Cytoprotection (ATP) | PC12 HTT-Q103 induced, cytoprotection, ATP luminescence, 40 h | Potency, µM (highest dose often 56.4 µM), for the others: cytoprotection (ATP increase), usual class: activators | 230,000 tested, 0.14% active; further: potency means the concentration at half of the fitted maximal effect; % of control where 0% means no effect; nearly all actives have a fitted effect of over 45% in size
#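 Quantitative HTS on tebufenozide-induced (100 nM) PC12 cells expressing HTTQ103 exon 1–GFP; compounds tested as a concentration series; survival measured via cellular ATP.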
# ALDH1A1 inh = qHTS Assay for Inhibitors of Aldehyde Dehydrogenase 1 (ALDH1A1); Aldehyde dehydrogenase 1A1 (Homo sapiens), P00352; Purified ALDH1A1, NADH fluorescence, propionaldehyde substrate; 220,000 tested, 7.3% active; Potency, µM (titrated, usually from 75.3 µM), for inactives: at the highest dose activity, negative = inhibition, usual class: inhibitors; AID 1030, 2008; active means well fitted inhibition curve with a large enough effect, not every such curve was filed as active; inconclusive means small, poorly fitted or top-dose-only effect, or another doubt; inactive means no such curve, though single readings can be large or run the other way;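 further: potency means the concentration at half of the fitted maximal effect; plate controls were no enzyme wells and a reference inhibitor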
# Target sequence (P00352 whole entry, looked up): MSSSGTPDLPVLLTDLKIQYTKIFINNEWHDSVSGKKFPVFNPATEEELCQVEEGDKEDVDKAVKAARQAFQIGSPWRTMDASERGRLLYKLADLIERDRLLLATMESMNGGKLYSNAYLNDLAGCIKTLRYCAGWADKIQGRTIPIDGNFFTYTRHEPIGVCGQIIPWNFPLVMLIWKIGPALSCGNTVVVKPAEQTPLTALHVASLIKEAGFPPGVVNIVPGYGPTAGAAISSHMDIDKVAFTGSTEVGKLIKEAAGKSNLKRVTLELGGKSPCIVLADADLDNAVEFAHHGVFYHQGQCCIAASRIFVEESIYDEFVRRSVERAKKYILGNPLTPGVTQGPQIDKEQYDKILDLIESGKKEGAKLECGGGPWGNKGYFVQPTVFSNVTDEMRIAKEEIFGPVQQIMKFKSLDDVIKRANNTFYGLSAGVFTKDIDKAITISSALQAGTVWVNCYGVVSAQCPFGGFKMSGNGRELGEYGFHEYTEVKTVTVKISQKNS
# HPGD inh = qHTS Assay for Inhibitors of HPGD (15-Hydroxyprostaglandin Dehydrogenase) | AID 894, 2007 | Potency, µM, without a hit: at the top dose activity change, negative = inhibition, actives largely listed as inhibitors | purified HPGD, NADH fluorescence kinetic, PGE2 substrate | 15-hydroxyprostaglandin dehydrogenase [NAD(+)] (Homo sapiens), P15428 | 150,000 tested, 4.3% active; active means well fitted inhibition curve with a large enough effect, not every such curve was filed as active; inconclusive means small, poorly fitted or top-dose-only effect, or another doubt; inactive means no such curve, though single readings can be large or run the other way; further: potency means the concentration at half of the fitted maximal effect; on the % scale 0 is the no-effect control and ±100 the full control effect
# Target sequence (P15428 whole entry, looked up): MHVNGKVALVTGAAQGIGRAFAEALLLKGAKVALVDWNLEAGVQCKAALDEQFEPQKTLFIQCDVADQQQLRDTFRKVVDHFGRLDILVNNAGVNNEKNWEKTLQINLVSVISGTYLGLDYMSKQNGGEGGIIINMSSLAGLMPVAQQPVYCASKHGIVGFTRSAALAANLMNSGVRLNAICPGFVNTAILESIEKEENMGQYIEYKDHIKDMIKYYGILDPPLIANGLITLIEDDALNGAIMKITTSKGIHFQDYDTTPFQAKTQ
#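 NADH formation kinetics: reaction with 30 uM PGE2 and 1 mM NAD+ (final), 20 nM enzyme, Tris-HCl pH 8 with Tween 20, after 15 min compound preincubation at room temperature. Fluorescence change, last versus first of five reads.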
# CBFb RUNX1 block = qHTS Assay for Compounds Blocking the Interaction Between CBF-beta and RUNX1 for the Treatment of Acute Myeloid Leukemia; AlphaScreen CBFb-His/RUNX1-biotin binding, biochemical; 230,000 tested, under 10 active; Runt-related transcription factor 1 (Homo sapiens) + Core-binding factor subunit beta …; Potency, µM (titrated, usually from 59.8 µM), without a hit: at the highest dose activity, negative = inhibition, usual class: inhibitors; AID 1477, 2009; further: % of control where 0% means no effect
#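 Compounds were screened at multiple concentrations against a preformed CBF-beta(His)/RUNX1(biotin) complex (30 nM of each) for 15 min at room temperature, followed by 90 min with nickel and streptavidin beads and AlphaScreen reading.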
# The depositor's hits bear a star; u = inconclusive; x = not tested or not shown; [ ] = remark or other dose. Unless noted, the call rests on the fitted dose curve; in most records, active means well fitted curve in the direction sought with a large enough effect; inconclusive means small, poorly fitted or top-dose-only effect, or another doubt; inactive means no such curve, though single readings can be large; an effect the other way counts as inactive or inconclusive.
SMILES,HttQ103 aggreg,JMJD2E inh,HTT ATP protect,ALDH1A1 inh,HPGD inh,CBFb RUNX1 block
O=C(NC(=S)Nc1ccc(N2CCOCC2)c(Cl)c1)c1cncc(Br)c1,3%,-2%,x,7.9µM*,22µM*,0%
Cc1cccc(N2C(=O)CC(N3CCC(c4nc5ccccc5[nH]4)CC3)C2=O)c1 (centres undefined),-5%,5%,-2%,u,-11%,0%
CCCOc1ccc(C(=O)NNC(=S)NC(=O)c2cc(-c3ccccc3)nc3ccccc23)cc1,7.1µM*,-1%,16%,-10%,-9%,-1%
CCN(CC)S(=O)(=O)c1ccc(-c2nnc(SCC(=O)Nc3ccc(OC)cc3)o2)cc1,-30%,5%,-6%[10 µM],-4%,-15%,-1%
O=C(/C=C/Nc1ccc(F)cc1)c1ccc(Oc2ncccn2)cc1,-27%,1%,23%[10 µM],12%,-8%,12%
CC/C(=N\NC(=O)c1ccc(CN(C)S(=O)(=O)c2ccc(C)cc2)cc1)c1ccc(OC(F)F)cc1,-6%,8%,14%[10 µM],13µM*,-7%,15%
O=C(Nc1ccc(S(=O)(=O)NC2CCCCC2)cc1)c1ccco1,-20%,-3%,8%[10 µM],0%,13µM*,-1%
COc1ccc(OC)c(CC(NC(C)=O)C(=O)NC2CCN(c3nnnn3-c3ccccc3)CC2)c1 (centres undefined),8%[9.22 µM],4%,17%[10 µM],x,x,10%
COc1ccccc1-c1ccc(SCc2cccc(C)c2)nn1,22µM*,-4%,u,u,x,1%
O=C(CCCN1CCOCC1)c1ccc2c(c1)OCCO2,4%,-24%,-5%,u,-15%,1%
O=C(O)CCCCCN1C(=O)/C(=C\c2ccc(-c3ccc(Cl)cc3)o2)SC1=S,30%[9.22 µM],5%,-17%[10 µM],x,x,6%
O=C(Nc1ccccc1N1CCOCC1)c1cccc([N+](=O)[O-])c1,1%,0%,17%[10 µM],5%,-9%,6%
Cc1ccccc1-n1nnnc1SCC(=O)NCC1CCCO1 (centres undefined),-2%,10%,8%[10 µM],5.6µM*,x,-8%
O=C1/C(=C/c2ccsc2)N2CCC1CC2,9%[9.22 µM],-1%,16%[10 µM],x,x,9%
COC(=O)c1cc(=O)n(Cc2ccco2)c(=Nc2ccc(F)c(Cl)c2)s1,u,5%,-16%,3.5µM*,-10%,-12%
c1ccc(-n2ncc3c(NCc4ccco4)ncnc32)cc1,11%,-2%,-21%,u,u,-6%
CC1CC(NC(=O)C2(C)CC2(Cl)Cl)CC(C)(C)C1 (centres undefined),-1%,9%,-5%[10 µM],23%,-4%,1%
NS(=O)(=O)c1ccc(NC(=O)Cc2c(F)cccc2Cl)cc1,6%,-1%,11%[10 µM],-5%,x,1%
CCCN1C(=O)S/C(=C\c2ccc(N3CCOCC3)cc2C)C1=O,3%,2%,-5%,1.6µM*,-11%,3%
C=CCn1c(NC(=O)c2ccc(Br)o2)c(C(=O)OCC)sc1=S,-10%,-19%,5%[10 µM],3.5µM*,16µM*,-10%
CCOC(=O)N1CCN(C(=O)c2sc3nc(-c4ccc(F)cc4)cn3c2C)CC1,-7%,1%,10%[10 µM],1%,-2%,-6%
c1ccc(-c2nc(N3CCN(c4ccccc4)CC3)nc(-n3ccnc3)n2)cc1,14µM*,4%,-28%,-13%,x,-5%
CN1CCN(C(=S)NC(=O)c2cccc(S(=O)(=O)N(C)C)c2)CC1,0%,5%,-27%,u,x,18%
Cc1ccc(/C([O-])=C(/C(=S)NCc2ccco2)[n+]2ccccc2)cc1,-3%,5%,-6%,-7%,-11%,-28%
O=C(NCC1CCCO1)NC1CCCCC1 (centres undefined),u,-5%,6%[10 µM],11%,28µM*,0%
SMILES,HttQ103 aggreg,JMJD2E inh,HTT ATP protect,ALDH1A1 inh,HPGD inh,CBFb RUNX1 block
O=C(N/N=C/C=C/c1ccccc1)c1cccc(Br)c1,-14%,-18%,-21%,-11%,-9%,-11%
O=C(O)c1ccc2nc(-c3ccco3)c(-c3ccco3)nc2c1,2%[9.22 µM],2%,7%[10 µM],u,x,u
Cc1ccc(NC(=O)Cn2c(O)c(N=NC(N)=O)c3ccccc32)cc1,-7%[9.22 µM],-1%,5%[10 µM],x,x,1%
COc1cc([N+](=O)[O-])cc(/C=N/NC(=O)c2cc(C)nc3ccccc23)c1O,5%[9.22 µM],25µM*,-4%[10 µM],x,x,u
S=C(NCc1ccc(Cl)cc1)Nc1ccccc1,8%,-3%,x,-6%,18µM*,-18%
CCOC(=O)Cn1nnnc1CN(Cc1cccs1)Cc1cc2cc(C)ccc2[nH]c1=O,2%,-17%,22%,16µM*,-3%,3%
Fc1ccc(C2NCCn3cccc32)cc1 (centres undefined),9%,20µM*,-6%,u,-15%,0%
Cc1ccc(SCCNC(=O)/C=C/c2ccc(Cl)cc2)cc1,-5%,-8%,-3%[10 µM],-14%,-13%,-3%
CCOC(=O)c1c(N)sc(C(=O)Nc2ccccc2)c1C,-14%[9.22 µM],-12%,-50%[10 µM],10µM*,x,-3%
CCS(=O)(=O)N1Cc2ccccc2CC1C(=O)Nc1nnc(SCc2ccc(C#N)cc2)s1 (centres undefined),13µM*,u,-5%[10 µM],-8%,-2%,5%
Cn1c(=S)[nH]c2c(c1=O)C(C)(C)Cc1ccccc1-2,9%,-19%,-4%,8.9µM*,x,-7%
CN1CCN(S(=O)(=O)c2cccc(C(=O)N(c3ccccn3)C3CCCCC3)c2)CC1,-3%,4%,3%,11%,1%,1%
COc1ccc(-c2nc(C3CCCCC3)no2)cc1OC,8%,u,-6%,22µM*,u,6%
C/C(=N\NC(=S)Nc1ccc(F)cc1)C1CC1,7%,7%,11%,15µM*,0%,2%
CCOc1ccc2c(c1)c1nnc(SCC(=O)N3CCC(C)CC3)nc1n2C,5%,5%,-6%,u,3.5µM*,0%
O=C(CN1CCCN(S(=O)(=O)c2ccc(Br)s2)CC1)Nc1ccc(Cl)cc1,5%,1%,-8%,4.5µM*,-12%,4%
Cc1onc(-c2ccccc2)c1C(=O)NCC(O)c1ccccc1 (centres undefined),12%[9.22 µM],2%,16%[10 µM],-1%,x,1%
C(#Cc1ccccc1)C[N+]1(CC#Cc2cccc3ccccc23)CCOCC1,11%[9.22 µM],u,-12%[10 µM],u,x,-4%

# Screening results from PubChem.
